Read-out in assay [1]: Interleukin-8 (IL8), CXCL8 (gene 3576)
The assay can be described thus: BSK_3C_IL8: BioMAP Diversity Plus: 3C Assay for Interleukin-8 (IL8) Biomarker Activity (AID 2283020). The note with it: primary human endothelial cells (HUVEC); actives raise or lower the signal. An outline of the steps: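 ELISA read-out of IL-8 from human umbilical vein endothelium, measured 24 h after chemical dosing. Activity is expressed relative to DMSO negative control, with both increases and decreases fitted.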

Read-out in assay [2]: Monokine induced gamma interferon (MIG), CXCL9 (gene 4283)
The assay can be described thus: BSK_3C_MIG: BioMAP Diversity Plus: 3C Assay for Monokine induced gamma interferon (MIG) Biomarker Activity (AID 2283021).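 For AC50: MIG protein level measured by immunoassay in the treated endothelial cultures.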 The settings on record: primary human endothelial cells (HUVEC); actives raise or lower the signal. The essentials: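 Read-out is ELISA detection of MIG on human umbilical vein endothelial cells, taken 24 h after dosing. Gain or loss of signal was scored relative to DMSO controls using bidirectional curve fitting.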

The target of assay [3] is human Vitamin D Receptor (VDR), VDR (gene 7421) (UniProt P11473). The assay can be described thus: ATG_VDR_TRANS: Attagene TRANS-FACTORIAL HepG2 Assay for human Vitamin D Receptor (VDR) (AID 2283022; active = hit-call score of the fitted dose curve at least 0.9, where 1 is the maximum). An outline of the steps:
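Steps: transfect HepG2 with GAL4-UAS-driven reporter constructs; dose compounds 24 h; isolate RNA, reverse-transcribe, PCR-amplify with 6-FAM-labelled primer extension and HpaI digestion; quantify fragments by capillary electrophoresis relative to DMSO.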

A short description of assay [4]: BSK_3C_SRB: Viability Assessment in the BioMAP Diversity Plus: 3C Assay (AID 2283023).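 Note: fitted both ways against DMSO so a hit may be signal rise or drop.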 The note with it: primary human endothelial cells (HUVEC). The essentials: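 Absorbance at 560 nm of sulforhodamine B-stained (0.1%) total protein served as a cytotoxicity readout in human umbilical vein endothelial cells, 24 h after chemical treatment. Signal was fitted bidirectionally relative to DMSO.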

Read-out in assay [5]: Matrix Metallopeptidase 1 (MMP1), MMP1 (gene 4312)
The assay can be described thus: BSK_BE3C_MMP1: BioMAP Diversity Plus: BE3C Assay for Matrix Metallopeptidase 1 (MMP1) Biomarker Activity (AID 2283024). The note with it: primary human bronchial epithelial cells; actives raise or lower the signal. The essentials:
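Human bronchial epithelial cells (BE3C system) exposed to compound for 24 h; MMP1 then quantified by ELISA. Activity was fitted in both directions relative to DMSO.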

Assay [6] is described as follows: BSK_3C_Vis: BioMAP Diversity Plus: 3C Assay for Morphology Visualization (AID 2283025).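 For AC50: light microscopy image of cell morphology used as background control.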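 Note: fitted both ways so gain or loss versus DMSO counts.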 The note with it: primary human endothelial cells (HUVEC). The essentials:
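Chemicals were added to primary human umbilical vein endothelium, cells were incubated 24 h, and morphology was then visualized by light microscopy. Gain or loss of signal was fitted bidirectionally relative to DMSO.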

Read-out in assay [7]: Pselectin, SELP (gene 6403)
The assay can be described thus: BSK_4H_Pselectin: BioMAP Diversity Plus: 4H Assay for Pselectin Biomarker Activity (AID 2283026). The settings on record: primary human endothelial cells (HUVEC); actives raise or lower the signal. The essentials:
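ELISA read-out of P-selectin on human umbilical vein endothelium after 24 h of dosing. Values derive from bidirectional fitting relative to DMSO. Parallel SRB protein staining flagged overt cytotoxicity.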

Assay [8] can be described thus: BSK_4H_SRB: Viability Assessment in the BioMAP Diversity Plus: 4H Assay (AID 2283027).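 For AC50: curves fitted both ways versus DMSO so AC50 may be loss or gain.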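 Note: cells exposed to compound for 24 h before staining.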 The note with it: primary human endothelial cells (HUVEC). An outline of the steps: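 Human umbilical vein endothelial cells were dosed with chemical and, after 24 h, fixed with 10% TCA, stained with 0.1% sulforhodamine B, and read at 560 nm to give total protein as a cytotoxicity measure. Bidirectional fitting relative to DMSO control.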

The nature of assay [9]: BSK_BE3C_SRB: Viability Assessment in the BioMAP Diversity Plus: BE3C Assay (AID 2283028).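 For AC50: fitted both ways so AC50 may mark signal gain or loss versus DMSO.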 The settings on record: primary human bronchial epithelial cells. The essentials:
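Cells (human bronchial epithelial, primary) are treated with chemicals, and after 24 h the parallel cultures are fixed in 10% TCA. These are then stained with 0.1% SRB and read at 560 nm. Gain or loss of signal is fitted relative to DMSO.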

Read-out in assay [10]: Thrombomodulin, THBD (gene 7056)
The assay can be described thus: BSK_3C_Thrombomodulin: BioMAP Diversity Plus: 3C Assay for Thrombomodulin Biomarker Activity (AID 2283029). The settings on record: primary human endothelial cells (HUVEC); actives raise or lower the signal. An outline of the steps: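 Read-out is ELISA of thrombomodulin on human umbilical vein endothelium 24 h after chemical dosing. Gain or loss of signal is scored relative to DMSO. Overt cytotoxicity is checked in parallel cultures by sulforhodamine B staining.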

This is an account of results in PubChem BioAssay (EPA / NIEHS).

Where “and” joins values, the source holds several entries; their conditions need not be identical. Equal values may be shown once. Inconclusive results are not listed. Some structures have more than one record in an assay (separate samples or runs), and their calls can disagree. Calls of active or inactive are those of the source. Rule for the calls, unless noted: active = hit-call score of the fitted dose curve at least 0.9, where 1 is the maximum; inactive = score below 0.9.

Sequence of human Vitamin D Receptor (VDR), VDR (gene 7421) (P11473 whole entry, looked up, the tested form may be a part): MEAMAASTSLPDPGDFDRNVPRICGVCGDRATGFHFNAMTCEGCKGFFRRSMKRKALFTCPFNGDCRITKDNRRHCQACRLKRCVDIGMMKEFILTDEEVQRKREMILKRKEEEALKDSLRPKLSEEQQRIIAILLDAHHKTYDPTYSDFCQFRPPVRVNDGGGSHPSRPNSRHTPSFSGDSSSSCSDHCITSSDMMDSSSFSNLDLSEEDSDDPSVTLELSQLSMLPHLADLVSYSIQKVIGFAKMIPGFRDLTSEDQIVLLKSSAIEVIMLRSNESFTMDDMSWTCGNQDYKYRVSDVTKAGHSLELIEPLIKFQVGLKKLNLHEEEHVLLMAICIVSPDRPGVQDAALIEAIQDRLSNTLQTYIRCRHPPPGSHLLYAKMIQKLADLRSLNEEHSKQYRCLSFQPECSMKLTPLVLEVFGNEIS

Regarding `COC(=O)c1ccccc1S(=O)(=O)NC(=O)Nc1nc(C)nc(OC)n1`, the result in assay [1], in [2], in assay [3], in assay [4], in assay [5] and in assay [6] was inactive. The result in assay [7], in [8], in [9] and in [10] was inactive.

As for `O=C(O)C(F)(F)C(F)(F)C(F)(F)C(F)(F)C(F)(F)C(F)(F)C(F)(F)F`, the AC50 – broadly, the concentration giving half of the maximal activity seen – in [1] is 30 µM (active) and 16 µM (active) and 22.5 µM (active); in assay [4] it was 46.1 µM (active); in [5] it was 25.8 µM (active) [middle of 5 runs]. In addition, the outcome in [1], in assay [2], in assay [3], in assay [4], in [5] and in [6] was inactive. In addition, the result in assay [7], in assay [8], in [9] and in [10] was inactive.

Take `CC1(C)C(C=C(Cl)Cl)C1C(=O)OC(C#N)c1ccc(F)c(Oc2ccccc2)c1` (configuration not stated): the result in [1], in assay [2], in assay [3], in assay [5], in assay [7] and in assay [8] was inactive. Further, the result in assay [9] and in assay [10] was inactive. Further, the AC50 in [4] was 8.15 µM (active); in assay [6] it was 9.8 µM (active).

Consider `Oc1cc(Cl)ccc1Oc1ccc(Cl)cc1Cl`, for which the AC50 in assay [1] was 27.3 µM (active) [middle of 4 runs]; in assay [2], 32.6 µM (active) [middle of 4 runs]; in [4], 10.8 µM (active) [middle of 4 runs]; in [5], 32.6 µM (active) [middle of 4 runs]; in assay [6], 12.6 µM (active) [middle of 4 runs]; in assay [7], 12.3 µM (active) [middle of 4 runs]. The AC50 in assay [8] is 20.4 µM (active) and 17.8 µM (active) and 20.9 µM (active); in [9], 31.4 µM (active) [middle of 4 runs]. Further, the call in [3] and in [10] was inactive.

Consider `CNC(=O)CSP(=S)(OC)OC`, for which the result in assay [1], in [2], in assay [3], in assay [4], in assay [5] and in [6] was inactive. For the same compound, the outcome in assay [7], in [8], in [9] and in [10] was inactive.

Consider `CC(C)(C)C(O)C(Oc1ccc(Cl)cc1)n1cncn1` (configuration not stated), for which the result in assay [1], in assay [2], in assay [3], in assay [4], in assay [5] and in assay [6] was inactive. The result in assay [7], in [8], in [9] and in assay [10] was inactive.

Take `COC(=O)c1ccccc1CS(=O)(=O)NC(=O)Nc1nc(OC)cc(OC)n1`: the outcome in [1], in assay [2], in [3], in assay [4], in assay [5] and in [6] was inactive. The outcome in [7], in assay [8], in assay [9] and in assay [10] was inactive.

As for `O=S(=O)(O)C(F)(F)C(F)(F)C(F)(F)C(F)(F)C(F)(F)C(F)(F)C(F)(F)C(F)(F)F`, the outcome in assay [1], in [2], in assay [3], in assay [4], in [5] and in [6] was inactive. Also, the result in assay [7], in [8], in assay [9] and in [10] was inactive. In addition, the AC50 in assay [4] is 31.5 µM (active) and 30.8 µM (active) and 26.7 µM (active); in assay [6], 37.7 µM (active) and 13.7 µM (active); in [7] it was 12.2 µM (active) and 3.81 µM (active); in assay [9], 19.8 µM (active) [middle of 7 runs].

Take `O=C(O)CCCOc1ccc(Cl)cc1Cl`: the outcome in [1], in assay [2], in [3], in assay [4], in assay [5] and in assay [6] was inactive. For the same compound, the outcome in [7], in [8], in assay [9] and in [10] was inactive.

`CNC(=O)/C=C(\C)OP(=O)(OC)OC`: the outcome in assay [1], in assay [2], in [3], in assay [4], in assay [5] and in assay [6] was inactive. Further, the outcome in assay [7], in assay [8], in [9] and in assay [10] was inactive.

For `O=C(O)COc1ccc(Cl)cc1Cl`, the outcome in assay [1], in assay [2], in assay [3], in assay [4], in assay [5] and in assay [6] was inactive. Besides, the result in [7], in assay [8], in assay [9] and in assay [10] was inactive.

With `[2H]C1([2H])[n+]2ccccc2-c2cccc[n+]2C1([2H])[2H]`, the result in assay [1], in [2], in [3], in assay [4], in [6] and in assay [7] was inactive. The outcome in assay [8] and in assay [10] was inactive. Besides, the figures for the AC50 in assay [5] and in assay [9] were 2.08 µM (active) and 13.3 µM (active), respectively.
